Compound activity as filed in PubChem BioAssay.
VP16 counter: Gal4-VP16 reporter inhibition counter-screen | Potency, µM (top dose mostly 53.6 µM), for inactives: at the top dose activity, negative = inhibition, hits mostly inhibitors | 310,000 compounds, 3.5% hits | Drosophila S2 Gal4-VP16 UAS-luciferase, luminescence, 20 h;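 note: Gal4-VP16 expression switched on by copper sulfate through the metallothionein promoter; nearly all actives have a fitted effect of over 50% in size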
RORg inh: inhibitors of mouse ROR gamma transcriptional activity | 310,000 compounds, 5.4% hits | P51450 | Potency, µM (top dose mostly 53.6 µM), without a hit: at the highest dose activity change, negative = inhibition, actives largely listed as inhibitors | Drosophila S2 Gal4-RORgamma UAS-luciferase reporter, 20 h; note: nearly all actives have a fitted effect of over 60% in size
Target sequence (P51450 whole entry, looked up, the tested form may be a part): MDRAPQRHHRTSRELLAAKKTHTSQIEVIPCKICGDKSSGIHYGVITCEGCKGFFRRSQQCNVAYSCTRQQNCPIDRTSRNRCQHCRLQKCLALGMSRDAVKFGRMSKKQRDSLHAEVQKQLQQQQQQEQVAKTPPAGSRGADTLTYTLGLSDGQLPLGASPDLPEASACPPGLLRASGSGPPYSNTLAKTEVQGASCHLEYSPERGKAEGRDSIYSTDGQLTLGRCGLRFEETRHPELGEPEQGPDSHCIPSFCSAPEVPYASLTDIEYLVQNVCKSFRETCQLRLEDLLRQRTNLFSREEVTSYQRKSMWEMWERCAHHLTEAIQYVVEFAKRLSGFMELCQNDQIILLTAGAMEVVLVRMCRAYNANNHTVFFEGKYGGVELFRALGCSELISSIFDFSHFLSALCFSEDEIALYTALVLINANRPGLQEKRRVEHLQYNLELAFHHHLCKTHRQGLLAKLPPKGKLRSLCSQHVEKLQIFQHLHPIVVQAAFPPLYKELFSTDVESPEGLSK
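In this cell-based reporter format, copper sulfate (700 uM final) drives Gal4–ROR gamma fusion expression from a metallothionein promoter in Drosophila Schneider cells; compounds preincubated 1 hr, reporter read after 20 hr at ambient temperature.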
KinaseGlo FLuc: Kinase-Glo luciferase inhibition (counter-screen). AID 1379. Kinase-Glo luciferase, ATP luminescence, 8 min. Q27757. Potency, µM (doses to about 38.3 µM), without a hit: at the top dose activity change, negative = inhibition, hits mostly inhibitors. 200,000 compounds, 0.28% hits; note: nearly all actives have a fitted effect of over 60% in size
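Kinase-Glo luciferase light output from ATP and luciferin was measured with 10 uM ATP, within the enzyme's linear range. Buffer: 50 mM imidazole pH 7.2, 50 mM KCl, 7 mM MgCl2, 0.01% Tween 20, 0.05% BSA; luminescence read after 8 min at ambient temperature.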
The depositor's hits bear a star; [ ] = another dose, or the depositor's remark. Compounds with a hit are over-represented: about 6.2% of the library has one in this group of screens. Calls come from the whole dose curve; as a rule, active = well fitted curve in the direction sought with a large enough effect; inconclusive = small, poorly fitted or top-dose-only effect, or another doubt; inactive = no such curve, though single readings can be large; an effect the other way counts as inactive or inconclusive. % is set by controls: 0 for no effect and ±100 for the full control effect; potency is the fitted concentration of half-maximal effect.

Screening Cc1cc(C(=O)Nc2nnc(C3CCCCC3)s2)no1 returned VP16 counter 2%, RORg inh 20µM* and KinaseGlo FLuc -3%.
For NC(=S)Nc1ccc(Cl)cc1Cl the results were VP16 counter -4% and RORg inh -35%.
`CC(C)N1CCC(N2CCN(Cc3ccc(C#CC(C)(C)O)s3)CC2CCO)CC1` (stereo unspecified) gave VP16 counter 3%, RORg inh -21% and KinaseGlo FLuc 4%.
Screening O=C(Nc1nc2c(ccc3ccccc32)s1)c1ccco1 returned VP16 counter 9%, RORg inh -1% and KinaseGlo FLuc -1%.
`CC(C)(C)CC(C)(C)c1ccc(O)c(C[N+](C)(C)[O-])c1` gave KinaseGlo FLuc -4%[7.66 µM].
Screening COC(=O)c1ccc2nc(Nc3nc4c(F)cc(F)cc4s3)sc2c1 returned VP16 counter 1.1µM*, RORg inh 0.32µM* and KinaseGlo FLuc 1%.
CCCCCCCCC(=O)Nc1cc(C)ccc1OC was read as VP16 counter -8%, RORg inh inconclusive and KinaseGlo FLuc 1%.
CSc1cccc(NC(=O)CCc2ccccc2)c1 was read as VP16 counter -6%, RORg inh 32% and KinaseGlo FLuc -4%.
Screening CC(C)c1cc(C(=O)NC2CCCc3c2cnn3-c2ccccc2F)no1 (stereo unspecified) returned VP16 counter 11µM* and RORg inh -29%.
O=[N+]([O-])c1ccc(Sc2cccc[n+]2[O-])c2nonc12 was read as VP16 counter 1µM* and RORg inh 1µM*.
For O=S(=O)(c1ccc(F)cc1)N1CCC2(CC1)OCCO2 the results were VP16 counter -7%, RORg inh 16% and KinaseGlo FLuc -1%.
COc1cc(OC)c(S(=O)(=O)N2CCOCC2)cc1S(=O)(=O)N1CCOCC1 was read as VP16 counter 5% and RORg inh -6%.
For C[C@H](NC(=O)CNC(=O)[C@@H](NC(=O)[C@H](Cc1ccccc1)NC(=O)CNC(=O)CNC[C@@H](N)Cc1ccccc1)[C@@H](C)O)C(=O)N[C@@H](CCCN=C(N)N)C(=O)N[C@@H](CCCCN)C(=O)N[C@@H](CO)C(=O)N[C@@H](C)C(=O)N[C@@H](CCCN=C(N)N)C(=O)N[C@@H](CCCCN)C(N)=O the results were VP16 counter 3% and RORg inh 22%.
`CC(NC(=O)CCCc1nnc2n(C)c(=O)c3sccc3n12)c1ccccc1` (stereo unspecified) gave VP16 counter -9% and RORg inh 10%.
`COc1c(F)c(F)c(C(=O)Nc2cccc(Cl)c2N2CCOCC2)c(F)c1F` gave VP16 counter -4%, RORg inh 4% and KinaseGlo FLuc -1%.
C=CCNc1nc(N(c2ccccc2)c2ccccc2)nc(-n2ccnc2)n1 was read as VP16 counter -13%, RORg inh 11µM* and KinaseGlo FLuc -2%.
CCn1c(O)c(/C=N/N=C/c2ccccc2)c2ccc(C3=NNC(=O)CC3)cc21 was read as VP16 counter -5%, RORg inh 22% and KinaseGlo FLuc -4%.
`COc1ccc(-c2cn3ccccc3n2)cc1[N+](=O)[O-]` gave VP16 counter -17%, RORg inh inconclusive and KinaseGlo FLuc inconclusive.
Screening COc1ccc(C(=O)NCc2cccnc2)cc1Br returned VP16 counter -3%, RORg inh 0% and KinaseGlo FLuc 0%.
For S=C(NCCCc1ccccc1)NC1CCCCC1 the results were VP16 counter 7.1µM* and RORg inh 4.5µM*.
Screening COc1cccc(OC)c1C(=O)Nc1nc2cc3c(cc2s1)OCO3 returned VP16 counter -18% and RORg inh -36%.
Cc1ccc(NC(=S)N(Cc2ccco2)C(C)c2cccs2)c(Cl)c1 (stereo unspecified) was read as VP16 counter 6%[10 µM], RORg inh 14% and KinaseGlo FLuc 8%.
Screening Nc1ccc2nc(-c3ccc(N)c(Cl)c3)[nH]c2c1 returned VP16 counter inconclusive, RORg inh -38% and KinaseGlo FLuc -22%.
For CC(C)CC(C(=O)Nc1oc(-c2ccco2)c(-c2ccco2)c1C#N)N1C(=O)c2ccccc2C1=O (stereo unspecified) the results were VP16 counter 1%, RORg inh -15% and KinaseGlo FLuc 1%.
COc1ccc(N2CCN(C(=O)c3cc(C)on3)CC2)cc1 was read as VP16 counter -5% and RORg inh 0%.
Screening CCN=C(N/N=C/c1ccc([N+](=O)[O-])cc1)SC returned VP16 counter 11%, RORg inh 41% and KinaseGlo FLuc 3%.
CS(=O)(=O)c1ccc(C(=O)OC2CCOC2=O)cc1[N+](=O)[O-] (stereo unspecified) was read as VP16 counter inconclusive and RORg inh 4.5µM*.
Screening CC(=O)Nc1ccc(S(=O)(=O)Nc2cccc(-c3csc(C)n3)c2)cc1 returned VP16 counter -28%, RORg inh inconclusive and KinaseGlo FLuc 0%.
`COc1ccc(Sc2ccccc2CN(C)C)cc1OC` gave VP16 counter 7%, RORg inh -22% and KinaseGlo FLuc 3%.
COc1cccc(C2CC(c3cccs3)=NN2C(=O)c2ccco2)c1O (stereo unspecified) was read as VP16 counter -3% and RORg inh 5.6µM*.
CCc1ccc(S(=O)(=O)/N=C2\C=C(Nc3ccc(O)cc3)C(=O)c3ccccc32)cc1 was read as VP16 counter 11µM* and RORg inh 10µM*.
For C=CCN1CCN(C(=O)c2ccc3c(c2)OCO3)CC1 the results were VP16 counter -1% and RORg inh 6%.
For CC(=O)Nc1ccc(Oc2nc(-c3ccccn3)nc3ccccc23)cc1 the results were VP16 counter inconclusive and RORg inh -3%.
`COc1ccc(C)cc1C1=Nc2ccccc2C1(C)C` gave VP16 counter inconclusive, RORg inh 13µM* and KinaseGlo FLuc -6%.
CCn1c(C)nc2cc(C(=O)OC(C(F)(F)C(F)F)C(F)(F)C(F)F)ccc21 was read as VP16 counter 7.1µM*, RORg inh 7.1µM* and KinaseGlo FLuc -3%.
For C[C@@H](CC#N)CN1CC[C@H](C(C)(C)C)CCC1=O the results were VP16 counter 0% and RORg inh 6%.
For Cc1ccc(Nc2nnc(C(C)(C)C)c(=O)n2N)cc1 the results were VP16 counter 29%, RORg inh inconclusive and KinaseGlo FLuc -1%.
Screening Cc1nnc(N(C)C(=O)c2ccncc2)s1 returned VP16 counter -17%, RORg inh 10% and KinaseGlo FLuc 5%.
`CC(/C=N/NC(=O)c1cc(-c2cccnc2)nc2c1c(C)nn2-c1ccccc1)=C\c1ccccc1` gave VP16 counter -3% and RORg inh inconclusive.
Screening O=C(N/N=C/c1ccc(N2CCCCC2)o1)c1ccccc1 returned VP16 counter 5µM*, RORg inh 5µM* and KinaseGlo FLuc 2%.
`Cc1ccc(C(=O)N/C(=C\c2ccc(-c3ccc([N+](=O)[O-])cc3)o2)C(=O)NC2CCS(=O)(=O)C2)cc1` (stereo unspecified) gave VP16 counter -19%, RORg inh 3% and KinaseGlo FLuc 2%.
CC(=O)Nc1cccc(Oc2nc(-c3ccccn3)nc3ccccc23)c1 was read as VP16 counter inconclusive and RORg inh 5.6µM*.
For S=C(Nc1ccccn1)NC1CCCC1 the results were VP16 counter -8%, RORg inh -27% and KinaseGlo FLuc -1%.
